Active and inactive are the calls of the source.

Consider 18 molecules from PubChem BioAssay.

Test [1] can be described thus: binders of probe aFSTL3 on microarray, primary screen, stem cell growth factor project, biochemical, small-molecule microarray, fluorescence 635/667 (AID 1064).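 Also: measures binding of the biotinylated anti-FSTL3 antibody to printed compounds.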 The conditions noted are these: higher = more signal.
Test [2] can be described thus: binders from COS7 lysate, DM2A8 probe, primary screen, torsin A project, cell lysate, small-molecule microarray, fluorescence 635/667 (AID 1065). The conditions noted are these: higher = more signal, COS7 lysate expressing mutant human TOR1A.
Test [3] is described as follows: binders of probe aFGF2 on microarray, primary screen, stem cell growth factor project, biochemical, small-molecule microarray, fluorescence 635/667 (AID 1067).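 Also: measures binding of biotinylated aFGF2 protein to printed compounds on slides; z-score merges feature fluorescence and signal-to-noise across triplicate slides.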 The following applies: higher = more signal.
Test [4] in a line: binders of probe aFGF10 on microarray, primary screen, stem cell growth factor project, biochemical, small-molecule microarray, fluorescence 635/667 (AID 1071).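 Also: score merges 667 nm spot intensity and signal to noise from triplicate slides.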 The following applies: higher = more signal.
Test [5] has as its target Neurogenic locus notch homolog protein 2 (Homo sapiens) (UniProt Q04721). In words: Notch2 binders on small-molecule microarrays, primary screen, biochemical, small-molecule microarray, 635 nm fluorescence, stem cell growth factors (AID 1073). The following applies: Notch2 binding, higher = more signal.
The target in test [6] is Pro-neuregulin-1, membrane-bound isoform (Homo sapiens) (UniProt Q02297). In words: NRG1 binders on small-molecule microarrays, primary screen, psychiatric disease protein project, biochemical, small-molecule microarray, fluorescence 635/667 (AID 1075).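 Also: score combines 667 nm spot fluorescence with signal to noise.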 The conditions noted are these: NRG1 binding, 635 nm fluorescence, higher = more signal.
For test [7], the system named is Neuregulin-1 EGF-like domain. In words: binders of neuregulin-1 EGF-like domain, primary screen, biochemical, small-molecule microarray, 635 nm fluorescence (AID 1081).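 Also: binding of the protein to compounds printed on small-molecule microarray slides.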 The following applies: small-molecule microarray binding, higher = more signal.
Test [8] is described as follows: FRG1 promoter luciferase signal modulators, primary screen, FRG1 inhibition for FSHD, cell-based, C2C12 myotubes, firefly/Renilla luciferase, luminescence (AID 1084). The following applies: higher = more signal, called active from +8 up or from −8 down.
Test [9] is described as follows: binders of probe aFST on microarray, primary screen, stem cell growth factor project, biochemical, small-molecule microarray, fluorescence 635/667 (AID 1086).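 Also: score merges 667 nm fluorescence with signal-to-noise of each printed compound spot.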 The following applies: higher = more signal.
Test [10] is described as follows: binders of probe aHhip on microarray, primary screen, stem cell growth factor project, biochemical, small-molecule microarray, fluorescence 635/667 (AID 1087).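 Also: score merges spot fluorescence at 667nm with spot signal to noise ratio.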 The following applies: higher = more signal.

Chain of Neurogenic locus notch homolog protein 2 (Homo sapiens) (Q04721 whole entry, looked up, canonical isoform): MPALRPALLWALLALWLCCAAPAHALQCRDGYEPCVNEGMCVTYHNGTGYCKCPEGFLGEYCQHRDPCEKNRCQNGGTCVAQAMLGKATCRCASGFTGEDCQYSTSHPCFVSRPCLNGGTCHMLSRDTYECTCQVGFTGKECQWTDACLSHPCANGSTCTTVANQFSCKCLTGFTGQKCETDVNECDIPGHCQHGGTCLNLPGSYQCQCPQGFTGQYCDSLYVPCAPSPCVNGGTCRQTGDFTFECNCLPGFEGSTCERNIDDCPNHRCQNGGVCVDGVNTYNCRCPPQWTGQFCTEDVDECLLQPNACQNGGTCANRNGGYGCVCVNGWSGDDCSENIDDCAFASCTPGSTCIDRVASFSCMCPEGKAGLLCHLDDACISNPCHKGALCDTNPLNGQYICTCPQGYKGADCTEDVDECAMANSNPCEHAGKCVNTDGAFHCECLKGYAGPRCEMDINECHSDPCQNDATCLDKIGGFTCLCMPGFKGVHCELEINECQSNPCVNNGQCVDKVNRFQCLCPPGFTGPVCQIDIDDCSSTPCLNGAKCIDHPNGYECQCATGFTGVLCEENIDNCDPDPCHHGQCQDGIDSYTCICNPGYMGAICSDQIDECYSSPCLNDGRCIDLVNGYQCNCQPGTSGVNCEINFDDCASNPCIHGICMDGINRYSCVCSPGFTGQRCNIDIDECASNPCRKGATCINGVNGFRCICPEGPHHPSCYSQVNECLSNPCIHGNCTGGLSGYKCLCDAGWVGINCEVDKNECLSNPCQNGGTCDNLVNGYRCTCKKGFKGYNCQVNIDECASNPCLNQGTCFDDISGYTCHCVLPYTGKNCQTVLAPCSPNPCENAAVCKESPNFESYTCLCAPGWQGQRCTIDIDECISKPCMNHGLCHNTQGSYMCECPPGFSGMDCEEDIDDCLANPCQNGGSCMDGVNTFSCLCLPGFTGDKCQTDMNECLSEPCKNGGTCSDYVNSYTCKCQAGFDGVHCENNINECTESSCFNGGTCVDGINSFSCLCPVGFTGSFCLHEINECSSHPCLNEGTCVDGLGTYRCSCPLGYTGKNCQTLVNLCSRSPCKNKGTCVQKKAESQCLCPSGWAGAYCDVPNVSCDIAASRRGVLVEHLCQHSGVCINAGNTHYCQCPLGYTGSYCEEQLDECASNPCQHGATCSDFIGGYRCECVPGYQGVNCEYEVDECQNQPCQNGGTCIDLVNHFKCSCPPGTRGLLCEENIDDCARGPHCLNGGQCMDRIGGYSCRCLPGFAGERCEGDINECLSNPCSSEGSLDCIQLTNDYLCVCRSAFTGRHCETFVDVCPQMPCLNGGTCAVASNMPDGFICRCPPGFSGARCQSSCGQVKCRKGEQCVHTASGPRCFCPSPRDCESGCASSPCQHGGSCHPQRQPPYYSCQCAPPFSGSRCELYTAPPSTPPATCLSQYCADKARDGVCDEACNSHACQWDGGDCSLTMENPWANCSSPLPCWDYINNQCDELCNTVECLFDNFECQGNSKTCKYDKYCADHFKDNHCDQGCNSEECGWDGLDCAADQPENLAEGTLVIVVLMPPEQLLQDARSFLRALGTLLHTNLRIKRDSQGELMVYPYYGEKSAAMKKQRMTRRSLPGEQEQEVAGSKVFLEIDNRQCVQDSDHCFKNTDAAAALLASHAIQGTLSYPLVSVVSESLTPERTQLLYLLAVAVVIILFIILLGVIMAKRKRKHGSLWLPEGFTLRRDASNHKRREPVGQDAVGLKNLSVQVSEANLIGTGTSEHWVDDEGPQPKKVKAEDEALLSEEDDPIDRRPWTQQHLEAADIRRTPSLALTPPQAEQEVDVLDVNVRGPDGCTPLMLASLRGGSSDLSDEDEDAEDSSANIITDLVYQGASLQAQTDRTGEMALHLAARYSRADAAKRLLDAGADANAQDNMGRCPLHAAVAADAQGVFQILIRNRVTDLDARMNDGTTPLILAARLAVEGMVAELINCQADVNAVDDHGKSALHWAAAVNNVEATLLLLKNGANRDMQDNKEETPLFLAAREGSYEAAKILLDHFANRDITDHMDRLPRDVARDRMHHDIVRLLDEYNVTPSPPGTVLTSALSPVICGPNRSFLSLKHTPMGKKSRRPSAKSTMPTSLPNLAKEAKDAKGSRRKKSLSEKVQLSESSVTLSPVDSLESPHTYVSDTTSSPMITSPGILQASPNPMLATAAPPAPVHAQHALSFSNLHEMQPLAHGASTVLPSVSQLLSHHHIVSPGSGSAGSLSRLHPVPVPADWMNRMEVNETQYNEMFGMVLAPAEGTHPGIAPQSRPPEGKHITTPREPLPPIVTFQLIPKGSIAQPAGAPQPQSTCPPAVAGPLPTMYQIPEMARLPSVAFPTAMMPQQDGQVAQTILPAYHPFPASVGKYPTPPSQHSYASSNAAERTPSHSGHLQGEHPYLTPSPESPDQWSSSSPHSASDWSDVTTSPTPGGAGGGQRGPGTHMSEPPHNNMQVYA
Chain of Pro-neuregulin-1, membrane-bound isoform (Homo sapiens) (Q02297 whole entry, looked up, the tested form may be a part, canonical isoform): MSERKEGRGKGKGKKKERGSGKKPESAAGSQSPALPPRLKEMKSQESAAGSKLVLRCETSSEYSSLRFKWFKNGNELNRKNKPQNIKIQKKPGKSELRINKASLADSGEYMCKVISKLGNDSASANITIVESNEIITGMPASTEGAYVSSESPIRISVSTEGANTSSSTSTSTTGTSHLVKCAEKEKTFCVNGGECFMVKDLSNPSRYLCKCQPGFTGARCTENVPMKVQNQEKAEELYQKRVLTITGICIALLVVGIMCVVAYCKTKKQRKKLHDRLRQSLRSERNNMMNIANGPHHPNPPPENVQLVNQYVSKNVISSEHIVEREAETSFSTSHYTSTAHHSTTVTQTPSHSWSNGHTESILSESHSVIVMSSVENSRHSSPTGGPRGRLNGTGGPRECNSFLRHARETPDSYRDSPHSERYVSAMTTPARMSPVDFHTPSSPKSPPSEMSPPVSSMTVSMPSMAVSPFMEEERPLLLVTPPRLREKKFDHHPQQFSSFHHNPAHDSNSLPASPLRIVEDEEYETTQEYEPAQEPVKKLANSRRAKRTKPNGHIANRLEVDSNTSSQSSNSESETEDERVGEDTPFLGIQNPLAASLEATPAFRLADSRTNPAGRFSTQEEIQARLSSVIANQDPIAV

Regarding `CN(C)c1ccc(C(O)C2C=CC3C(=O)N(c4ccccc4)C(=O)C3N2Nc2ccccc2F)cc1` (stereo not given), the composite z-score is 0.357 in test [1]; -0.159 in [2]; -0.0422 in test [3]; 0.208 in [4]; 1.46 in [5]; 0.86 in [6]. The composite z-score in test [7] is 1.25; in test [9] it was 0.957; in test [10] it was -0.212. The z-score in test [8] was 3.64 (inactive).
Take `O=C1C[C@@H](O)[C@@H](O)[C@@H]2[C@@H]3C(=O)N(C4CCCCC4)C(=O)[C@@H]3CC[C@H]12`: the composite z-score in test [1] is -0.472; in test [2], 0.176; in [3] it was -0.0638; in test [4] it was 0.593; in test [5], 0.698; in [6], 0.0523. Also, the composite z-score in [7] was 0.797; in [9] it was -0.22; in [10], -0.511. Further, the z-score in test [8] is 0.65 (inactive).
`CCCNC(=O)[C@@H]1c2ccccc2C(=O)N(c2ccc(C)cn2)[C@H]1c1ccc(CO)cc1`: the composite z-score is 0.901 in [1]; 0.0211 in [2]; -0.176 in test [3]; -0.857 in test [4]; -1.01 in [5]; -0.465 in test [6]. Moreover, the composite z-score in [7] was 1.4; in test [9], -0.348; in [10], -0.258. Also, in [8], the z-score was 0.213 (inactive).
As to `CC(C)NC(=O)[C@@]1(C)c2ccccc2C(=O)N(Cc2cc(F)cc(C(F)(F)F)c2)[C@H]1c1ccc(CO)cc1`, the composite z-score was 0.0059 in test [1]; 0.0214 in [2]; 0.0368 in [3]; 0.888 in [4]; 1.54 in test [5]; 0.341 in [6]. For the same molecule, the results for the composite z-score in test [7], in [9] and in test [10] were 1.17, 0.298 and -0.134, respectively. Moreover, in [8], the z-score was -1.31 (inactive).
Consider `Cc1ccc(F)cc1S(=O)(=O)N[C@@H]1CCN(Cc2ccc(CC(C)C)cc2)C1`, for which the composite z-score in test [1] is -0.433; in [2], 0.172; in test [3], -0.214; in [4], -0.613; in test [5], -0.613; in [6], -0.0721. In addition, the composite z-score in [7] is -0.197; in test [9], -0.493; in test [10], -0.249. Also, the z-score in test [8] is -1.06 (inactive).
With `COC(=O)CC=C[C@@H](C)[C@@H](C=NO[C@H](C)c1cn([C@@H]2COC[C@H]2O)nn1)OC`, the composite z-score was -0.276 in test [1]; 0.563 in [2]; -0.0914 in test [3]; 0.37 in test [4]; 0.268 in [5]; -0.482 in test [6]. The composite z-score in test [7] worked out at 0.951; in test [9], 0.0889; in test [10], 0.0024. For the same molecule, the z-score in [8] is -0.954 (inactive).
For `O=C1CCCC=C1C(O)CCOCc1ccccc1` (stereo not given), the composite z-score in [1] is -0.149; in test [2], 0.858; in test [3], -0.0753; in [4] it was 0.0674; in test [5], -0.175; in test [6], -0.573. For the same molecule, the composite z-score in test [7] is 0.28; in test [9], -0.0364; in test [10] it was -0.236. Further, in test [8], the z-score is 1.58 (inactive).
Turning to `CCOC(=O)NN=C1C[C@@H](O)[C@@H](O)[C@@H]2[C@@H]3C(=O)N(CC)C(=O)[C@@H]3CC[C@@H]12`, the composite z-score was -0.415 in [1]; 0.377 in [2]; -0.0355 in test [3]; 0.72 in test [4]; 0.797 in test [5]; -0.008 in [6]. The composite z-score is 0.672 in [7], 0.713 in [9] and -0.201 in test [10]. The z-score in [8] was 0.323 (inactive).
Take `CCCC[C@@H]1C[C@H]1[C@@H](NS(=O)(=O)c1cccc2cccnc12)c1ccc(-c2ccccc2)cc1`: the composite z-score in test [1] is 0.682; in [2], -0.165; in test [3], 0.0011; in test [4], 0.0132; in test [5], 0.523; in [6] it was 0.071. Further, the composite z-score in test [7] was 0.918; in test [9] it was 0.436; in test [10], -0.0123. Moreover, in [8], the z-score is 0.448 (inactive).
For the molecule `COc1ccccc1CN1C(=O)c2ccccc2[C@@H](C(=O)NCC(F)(F)F)[C@@H]1c1ccc(CO)cc1`, the composite z-score in test [1] was -0.271; in test [2], 0.683; in [3] it was -0.0829; in [4], 0.0992; in [5], 0.654; in test [6], 1.17. Moreover, the composite z-score in [7] was 1.39; in test [9] it was 0.19; in test [10], -0.0994. The z-score in test [8] is -3 (inactive).
Regarding `COc1ccc(CCNC(=O)[C@@H]2c3ccccc3C(=O)N(c3ccc(C)cn3)[C@H]2c2ccc(CO)cc2)cc1`, the composite z-score in test [1] was 1.18; in [2], -0.793; in test [3], -0.189; in test [4] it was -0.715; in test [5], -1.85; in [6], -1.13. The composite z-score in [7] was 1.2; in test [9], -0.57; in [10] it was -0.0994. Besides, in test [8], the z-score is 0.379 (inactive).
Regarding `NC(=O)NCC#Cc1ccc2c(c1)[C@]1(C(=O)N2)[C@H](c2ccc(O)cc2)N2[C@H](c3ccccc3)[C@H](c3ccccc3)OC(=O)[C@H]2[C@@H]1C(=O)N1CCCCCCC1`, the composite z-score is 2.38 in test [1]; -0.206 in test [2]; 0.242 in [3]; 0.122 in test [4]; 0.617 in test [5]; 0.467 in [6]. Also, the composite z-score in test [7] was found to be 0.839; in test [9], 2.31; in test [10], 0.257. The z-score in test [8] is -1.21 (inactive).
On to `CCCC=C(CCC)[C@@H](NC(=O)c1ccc(-c2ccccc2)cc1)c1ccc(C(=O)OC)cc1`, for which the composite z-score is 0.0763 in [1]; -0.719 in test [2]; 0.0827 in test [3]; 0.0375 in test [4]; 1.51 in [5]; 0.746 in test [6]. The values for the composite z-score in test [7], in test [9] and in test [10] were 0.824, 0.801 and 1.81, respectively. The z-score in [8] is 0.348 (inactive).
Turning to `COC(=O)CC1OC1[C@H](C)[C@@H](OC)C(C)C` (stereo not given in full), the composite z-score was -0.243 in [1]; -0.0917 in test [2]; -0.201 in test [3]; 0.123 in [4]; -0.624 in [5]; -0.407 in test [6]. Moreover, the composite z-score is -0.102 in test [7], 0.0068 in test [9] and -0.316 in test [10]. In addition, the z-score in test [8] is 1.24 (inactive).
In the case of `COc1ccc(O[C@H]2C=C[C@@H](c3ccccc3)O[C@@H]2CON=C[C@@H](C)[C@H](OCc2ccccc2)C(C)C)cc1`, the composite z-score in [1] was -0.397; in test [2], -0.249; in test [3], -0.168; in [4], -0.773; in [5] it was -0.936; in test [6], -0.744. The composite z-score is -0.921 in test [7], -0.623 in test [9] and -0.602 in [10]. Besides, the z-score in test [8] is -1.01 (inactive).
`CC(C)C[C@@H]1NC(=O)[C@H]2C[C@@H](C(=O)NCCCCCCN(C)C)[C@@H](c3cccc(OCCO)c3)N2C1=O`: the composite z-score in [1] is 0.293; in test [2], 1.55; in [3], -0.0173; in test [4], 0.789; in test [5] it was 0.873; in [6], 0.528. Moreover, the composite z-score was 0.781 in test [7], 0.256 in [9] and -0.156 in test [10]. In [8], the z-score was 3.77 (inactive).
As for `CCCCc1nc2c(c3c1C[C@H](C)OC3)CN(CCC(C)C)CC2`, the composite z-score in test [1] was -0.578; in [2] it was 0.252; in [3] it was -0.0687; in [4], 0.509; in [5], 1.16; in [6], 0.788. Also, the composite z-score is 1.17 in [7], 0.295 in test [9] and -0.199 in [10]. The z-score in test [8] was 0.607 (inactive).
In the case of `COc1ccc(O[C@H]2C=C[C@@H](c3ccccc3)O[C@@H]2COC(=O)CCC(C)=NO[C@@H](C)c2cc(-c3c(C)cc(C)cc3C)no2)cc1`, the composite z-score is -0.0675 in test [1]; -0.499 in [2]; -0.199 in [3]; -0.522 in test [4]; -1.07 in test [5]; -0.524 in test [6]. Also, the composite z-score in test [7] is -1.08; in [9], -0.666; in test [10] it was -0.237. In test [8], the z-score was 0.0014 (inactive).
